# Test results reported in PubChem BioAssay (NCI).
# Where “and” joins values, the source holds several entries; their conditions need not be identical. Identical values can stand only once. Compounds without any hit were thinned out: in the full panel of roughly 83,000, 20% have a hit.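 How to read the values: 0–100, growth inhibition (40 = 60% inhibited); 0, no net growth; -100 to 0, cell death (-40 = 40% of starting cells died; -100 = all dead).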 The source holds several records for some structures; these can differ, active in one and inactive in another. Calls of active or inactive are those of the source. The calls were made as follows: active = growth percent below 10; inactive = the rest.
# Columns and labels:
# Experiment in all cases: NCI-60 one-dose screen, 48 h (100 = growth as untreated, 0 = no growth, -100 = all killed)
# NCI-H226 lung = conditions: 10 µM
# NCI-H322M lung = conditions: 10 µM
# HOP-62 NSCLC = conditions: 10 µM
# NCI-H460 lung = conditions: 10 µM
# A549/ATCC NSCLC = conditions: 10 µM
# 786-0 renal = conditions: 10 µM
# COLO 205 colon = conditions: 10 µM
# DU-145 prostate = conditions: 10 µM
# SF-268 CNS = conditions: 10 µM
# SF-295 CNS = conditions: 10 µM
# SF-539 CNS = conditions: 10 µM
# HT29 colon = conditions: 10 µM
# SNB-75 CNS = conditions: 10 µM
# SNB-19 CNS = conditions: 10 µM
# U251 CNS = conditions: 10 µM
# PC-3 prostate = conditions: 10 µM
# EKVX NSCLC = conditions: 10 µM
# UO-31 renal = conditions: 10 µM
# ACHN renal = conditions: 10 µM
# HL-60(TB) leukemia = conditions: 10 µM unless noted
SMILES,growth (NCI-H226 lung),growth (NCI-H322M lung),growth (HOP-62 NSCLC),growth (NCI-H460 lung),growth (A549/ATCC NSCLC),growth (786-0 renal),growth (COLO 205 colon),growth (DU-145 prostate),growth (SF-268 CNS),growth (SF-295 CNS),growth (SF-539 CNS),growth (HT29 colon),growth (SNB-75 CNS),growth (SNB-19 CNS),growth (U251 CNS),growth (PC-3 prostate),growth (EKVX NSCLC),growth (UO-31 renal),growth (ACHN renal),growth (HL-60(TB) leukemia)
CC(C)(O)/C=C/C(=O)[C@](C)(O)[C@H]1[C@H](O)C[C@@]2(C)[C@H]3CC=C4[C@@H](C[C@H](O)C(=O)C4(C)C)[C@]3(C)C(=O)C[C@]12C,12.7% (inactive),32.3% (inactive),5.78% (active),15.6% (inactive),10.1% (inactive),1.91% (active),34.3% (inactive),14% (inactive),-3.28% (active),7.51% (active),-31.5% (active),3.2% (active),-39.4% (active),8.14% (active),0.229% (active),11.4% (inactive),18.4% (inactive),-52.7% (active),-1.68% (active),-3.29% (active)
CC(=O)O[C@@H]1[C@@H]2O[C@H]2[C@@](C)(O)C(=O)[C@@H](C)C/C=C/[C@H]2[C@@H]3O[C@]3(C)[C@@H](C)C3[C@H](Cc4ccccc4)NC(=O)[C@@]312 (stereo not given in full),65.7% (inactive),92.5% (inactive),5.72% (active),28.5% (inactive),25.1% (inactive),24.3% (inactive),38.8% (inactive),50.2% (inactive),26.5% (inactive),65.4% (inactive),51.5% (inactive),36.3% (inactive),-12.9% (active),55.1% (inactive),43.1% (inactive),72.3% (inactive),39.1% (inactive),24.8% (inactive),40.4% (inactive),58.2% (inactive)
Cc1ccc(CNc2nc3ccc(OC/C(=C/F)CN)cc3o2)cn1,90.3% (inactive),105% (inactive),72.9% (inactive),93.7% (inactive),95.6% (inactive),92.3% (inactive),111% (inactive),88.4% (inactive),89.8% (inactive),99.9% (inactive),94.9% (inactive),112% (inactive),55.5% (inactive),98.8% (inactive),110% (inactive),98.3% (inactive),61.7% (inactive),58.4% (inactive),99% (inactive),141% (inactive)
CC1=C(CN(O)C(N)=O)C2=C(C)C3(CC3)[C@@](C)(O)C(=O)C2=C1,-46.8% (active),5.16% (active),-9% (active),-11.2% (active),-8.35% (active),-5.47% (active),-35.9% (active),-2.79% (active),-14.7% (active),-11.4% (active),-46.1% (active),0.349% (active),-52.8% (active),16.2% (inactive),4.97% (active),2.36% (active),-24.1% (active),-31.8% (active),-14.4% (active),-28.2% (active)
COc1cc(C)c(-c2ccc(OC)c(=O)cc2C)c(OC)c1OC,41.8% (inactive) and 98.4% (inactive),46.5% (inactive) and 104% (inactive),31.5% (inactive) and 98.7% (inactive),4.53% (active) and 103% (inactive),17.6% (inactive) and 98.4% (inactive),37.8% (inactive) and 101% (inactive),-29.2% (active) and 94.5% (inactive),13.3% (inactive) and 104% (inactive),37.5% (inactive) and 103% (inactive),6.39% (active) and 100% (inactive),-7.85% (active) and 94.9% (inactive),4.37% (active) and 113% (inactive),28.3% (inactive) and 93.6% (inactive),20.1% (inactive) and 96.6% (inactive),11.9% (inactive) and 104% (inactive),19% (inactive) and 95.8% (inactive),36.6% (inactive) and 97.1% (inactive),47.5% (inactive) and 88.6% (inactive),31.9% (inactive) and 105% (inactive),-24.6% (active) and 98.8% (inactive)
O=C(CCCc1ccc(N(CCCl)CCCl)cc1)OCc1ccccc1,90.3% (inactive),103% (inactive),84.2% (inactive),53.1% (inactive),78.9% (inactive),99% (inactive),98% (inactive),96.7% (inactive),80.4% (inactive),87.7% (inactive),85.2% (inactive),95.8% (inactive),84.9% (inactive),95.9% (inactive),89.2% (inactive),83.2% (inactive),101% (inactive),83.6% (inactive),50.6% (inactive),68.7% (inactive)
COc1cccc2c1cc([N+](=O)[O-])c1c(C(=O)O)cc3c(c12)OCO3,104% (inactive),115% (inactive),113% (inactive),105% (inactive),100% (inactive),109% (inactive),18.1% (inactive),112% (inactive),108% (inactive),101% (inactive),106% (inactive),0.133% (active),96.2% (inactive),102% (inactive),103% (inactive),95.6% (inactive),97% (inactive),85.1% (inactive),101% (inactive),105% (inactive)
COC(=O)[C@H]1[C@@H](O)[C@@]2(O)c3c(OC)cc(OC)cc3O[C@@]2(c2ccc(OC)cc2)[C@@H]1c1ccccc1,3.03% (active),-19% (active),-11.6% (active),2.19% (active),-14.9% (active),0.303% (active),-71% (active),-9.42% (active),0.0752% (active),-14.4% (active),-25.6% (active),-34.3% (active),-6.18% (active),-4.86% (active),-5.73% (active),-7.51% (active),-5.16% (active),-20.5% (active),-23% (active),-21.8% (active)
CN1C(=O)[C@]23SSC1(C)C(=O)N2[C@H]1Nc2ccccc2C1([C@@]12c4ccccc4N[C@@H]1N1C(=O)C4(C)SS[C@]1(C(=O)N4C)[C@H]2O)[C@@H]3O (stereo not given in full),-96.6% (active),-74.2% (active),-91% (active),-87.4% (active),-86.9% (active),-99.1% (active),-88.9% (active),-94.1% (active),-86.5% (active),-80.2% (active),-91.3% (active),-66.7% (active),-85.8% (active),-99.4% (active),-97.5% (active),-79.9% (active),-97.4% (active),-100% (active),-98.8% (active),-19.4% (active)
CCCCCCCCCC(=O)N[C@@](C)(CC)C(=O)N1CCC[C@H]1C(=O)N[C@@H](CC(C)C)C(=O)N[C@@](C)(CC)C(=O)N[C@@H](CCC(N)=O)C(=O)N[C@H](CCC(N)=O)C(=O)NC(C)(C)C(=O)NC(C)(C)C(=O)N[C@@H](CCC(N)=O)C(=O)N[C@H](CC(C)C)C(=O)N[C@H](CO)CC(C)C,-71.9% (active) and -72.7% (active),-94.9% (active) and -60.9% (active),-74.3% (active) and -67.3% (active),-77.3% (active) and -76.8% (active),-48.6% (active) and -38% (active),-78.5% (active) and -80.4% (active),-63.2% (active) and -52.1% (active),-99.1% (active) and -81.9% (active),-80.5% (active) and -64.9% (active),-91.7% (active) and -90.9% (active),-97.2% (active) and -100% (active),-40.3% (active) and -67.2% (active),-90.8% (active) and -96.3% (active),-93.9% (active) and -99.6% (active),-75.9% (active) and -77.1% (active),-87.2% (active) and -63.7% (active),-86.7% (active) and -89.1% (active),-96.4% (active) and -89.3% (active),-93% (active) and -98.4% (active),-61.8% (active) and -23.6% (active)
CC1=C2C(=C[C@@](C)(COC(=O)c3ccc(S(=O)(=O)F)cc3)[C@@H]2OC(=O)c2ccc(S(=O)(=O)F)cc2)C(=O)[C@](C)(O)C12CC2,-6.08% (active),9.18% (active),-20.3% (active),0.279% (active),2.93% (active),-44.2% (active),-78.1% (active),5.79% (active),2.06% (active),1.3% (active),-4.86% (active),2.13% (active),-8.24% (active),21.5% (inactive),-21.5% (active),16.2% (inactive),23.6% (inactive),-13.7% (active),-15.8% (active),8.8% (active)
C/C=C\C(=O)O[C@@H]1CC2O[C@@H]3C=C(C)C(=O)C[C@]3(C)[C@]1(C)[C@]21CO1,-20.5% (active),-11% (active),-32.6% (active),0.808% (active),-5.19% (active),-20.2% (active),-55.3% (active),-15.1% (active),0.463% (active),-18.2% (active),-31.9% (active),-33.4% (active),-14.8% (active),-10.5% (active),-11% (active),-2.85% (active),-2.36% (active),-12.4% (active),-28.6% (active),-47.3% (active)
